Source: PubChem BioAssay
TDP1 cell CPT: qHTS for Inhibitors of human tyrosyl-DNA phosphodiesterase 1 (TDP1): qHTS in cells in presence of CPT; 12% of 420,000 active; chicken DT40 Tdp1-/-;hTDP1 cells + 20 nM CPT, ATP luminescence, 48 h; AID 686979, 2013; Potency, µM (highest dose often 46.2 µM), for the others: top-dose activity change, negative = growth inhibition, usual class: inhibitors; also: potency is read from the fitted curve at half-maximal effect; % is scaled to controls: 0 for no effect and ±100 for the full control effect; nearly all actives have a fitted effect of over 55% in size
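Chicken DT40 Tdp1-/- cells complemented with human TDP1, 400 cells/well, exposed to compounds plus 20 nM camptothecin for at least 48 h at 37 C; viability read as ATP content by CellTiter-Glo luminescence.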
HepG2 viability: qHTS for Inhibitors of TGF-b: Cytotox Counterscreen; 0.76% of 410,000 active; AID 588856, 2011; HepG2 CAGA-GFP viability, ATP luminescence, 18 h; Potency, µM (top dose mostly 46.1 µM), inactives show at the top dose activity change, negative = cytotoxicity, hits mostly cytotoxic; also: potency is read from the fitted curve at half-maximal effect
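CellTiter-Glo luminescence gave cytotoxicity after 18 hours at 37 degrees C. The cells were HepG2 CAGA-GFP in 1% FBS DMEM, stimulated with 500 pg/mL TGF-beta after compound addition. %Activity was normalised to no-cell wells (complete cell-killing) and DMSO (no toxicity), and curves were fitted and classified.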
TGFb SMAD3 inh: qHTS for Inhibitors of TGF-b | Potency, µM (highest dose often 46.1 µM), for inactives: at the top dose activity, negative = inhibition, hits mostly inhibitors | HepG2 CAGA-GFP TGF-b/SMAD3 reporter, GFP fluorescence, 18 h; TGF-beta stimulated, 500 pg/mL final | 1.2% of 410,000 active; also: potency is read from the fitted curve at half-maximal effect; % is scaled to controls: 0 for no effect and ±100 for the full control effect; nearly all actives have a fitted effect of over 65% in size
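Inhibition of TGF-beta-driven CAGA-GFP reporter expression in HEPG2 cells is measured by cellular GFP fluorescence after 18 h stimulation with 500 pg/mL recombinant TGF-beta in 1% FBS medium at 37 degrees C.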
IL1B secr inh: qHTS for Inhibitors of Inflammasome Signaling: IL-1-beta AlphaLISA Primary Screen | THP-1 LPS/ATP IL-1B secretion, AlphaLISA, 16 h; hits give low values | activity change, % at 57.5 µM | 4.7% of 360,000 active | AID 743279, 2014; in the data active = activity change below about -50%; inconclusive = mostly about -30% to -49%; also: % is scaled to controls: 0 for no effect and ±100 for the full control effect
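THP-1 cells pretreated 1 hr with compounds (up to 57.5 uM final), then stimulated with LPS (250 ng/mL final) plus ATP (1.25 mM final); secreted IL-1B measured by AlphaLISA after 16 hr, decreased signal indicating inhibition.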
DT40 TDP1 no CPT: qHTS for Inhibitors of human tyrosyl-DNA phosphodiesterase 1 (TDP1): qHTS in cells in absence of CPT; AID 686978, 2013; DT40 Tdp1-/- hTDP1 cells, no CPT, ATP luminescence, 48 h; Potency, µM (titrated, usually from 46.2 µM), for inactives: top-dose activity change, negative = growth inhibition, actives largely listed as inhibitors; 15% of 420,000 active; also: potency is read from the fitted curve at half-maximal effect; % is scaled to controls: 0 for no effect and ±100 for the full control effect; nearly all actives have a fitted effect of over 55% in size
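DT40 Tdp1-/-;hTDP1 cells, no CPT (DMSO vehicle only), 400 cells/well; compounds pin-transferred; ≥48 hr, 37 °C; CellTiter-Glo 30 min RT dark, luminescence read.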
TDP1 block: qHTS Assay for Inhibitors of Tyrosyl-DNA Phosphodiesterase (TDP1). Tyrosyl-DNA phosphodiesterase 1 (Homo sapiens), Q9NUW8. recombinant TDP1, AlphaScreen DNA substrate cleavage. Potency, µM (doses to about 130 µM), without a hit: top-dose activity change, negative = inhibition, usual class: inhibitors. 0.28% of 350,000 active. AID 485290, 2010; also: potency is read from the fitted curve at half-maximal effect; % is scaled to controls: 0 for no effect and ±100 for the full control effect; nearly all actives have a fitted effect of over 40% in size
Target sequence (Q9NUW8 whole entry, looked up): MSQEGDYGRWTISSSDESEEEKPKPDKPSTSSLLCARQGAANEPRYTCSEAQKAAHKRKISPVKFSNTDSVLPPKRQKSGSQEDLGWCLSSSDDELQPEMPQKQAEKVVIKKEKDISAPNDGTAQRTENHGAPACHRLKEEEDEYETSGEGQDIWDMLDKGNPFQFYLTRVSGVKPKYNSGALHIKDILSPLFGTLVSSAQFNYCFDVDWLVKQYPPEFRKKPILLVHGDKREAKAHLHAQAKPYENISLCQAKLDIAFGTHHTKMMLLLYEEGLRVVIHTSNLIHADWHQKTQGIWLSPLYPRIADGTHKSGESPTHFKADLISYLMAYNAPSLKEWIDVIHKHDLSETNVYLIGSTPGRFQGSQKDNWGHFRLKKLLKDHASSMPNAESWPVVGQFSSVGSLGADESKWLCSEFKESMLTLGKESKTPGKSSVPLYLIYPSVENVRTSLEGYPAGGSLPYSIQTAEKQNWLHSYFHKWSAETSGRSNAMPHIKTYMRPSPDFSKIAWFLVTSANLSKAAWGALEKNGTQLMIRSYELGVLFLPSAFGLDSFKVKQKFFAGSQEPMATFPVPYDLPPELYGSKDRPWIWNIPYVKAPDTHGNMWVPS
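E. coli-derived human Tdp1, 1 nM final. Cpd preinc 15 min RT; substrate 15 nM final, 5 min RT; AS bead mix 10 ug/ml final, 10 min RT. Signal loss = tyrosine-FITC cleavage. No-enzyme wells = max signal.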
* marks the source's active call; other numbers are inactive results; i = inactive; u = inconclusive; x = no result given; [ ] = another dose, or the depositor's remark. The list is not random: actives were taken first. Their share in the collection is about 19%. Unless noted, calls follow the shape of the dose curve; as a rule, active = well fitted curve in the direction sought with a large enough effect; inconclusive = small, poorly fitted or top-dose-only effect, or another doubt; inactive = no such curve, though single readings can be large; an effect the other way counts as inactive or inconclusive.

SMILES | TDP1 cell CPT | HepG2 viability | TGFb SMAD3 inh | IL1B secr inh | DT40 TDP1 no CPT | TDP1 block
Cc1cc(N2CCN(c3cc(Cl)ccc3C)CC2)n2nc(-c3ccccc3)nc2n1 | -8% | -5% | 28% | x | -25% | 0%
Cc1ccc(C(=O)Nc2cccc([N+](=O)[O-])c2)cc1S(=O)(=O)Nc1ccc(NC(=O)c2ccccc2)cc1 | 16µM* | 4% | -12% | 6 | 16µM* | 7%
COc1ccc(-n2c(/C=C/c3cccc4ccccc34)nc3ccccc3c2=O)cc1OC | u | -44% | u | x | 15µM* | 3%
CCc1cc2cc(C)ccc2nc1SCC(=O)N1CC(=O)Nc2ccccc21 | u | 0% | -28% | -74* | u | -11%
Cc1c(NC(=O)c2ccc(Cl)cc2)cc(C(C)C)c(O)c1S(=O)(=O)c1ccccc1 | u | -7% | -17% | x | u | -6%
CCn1c(/C=C/c2ccc(O)c(O)c2)nc2ccccc2c1=O | u | -36% | u | -19 | 6.5µM* | -4%
CC(=O)Nc1ccc(C(=O)CSc2nnc3cc(C)c4ccccc4n23)cc1 | u | 6% | -6% | x | u | 3%
Cc1cccn2c(=O)c(C(=O)NC3CCCCC3)c(O)nc12 | 18µM* | -2% | 0% | -3 | 18µM* | 0%
C/C(=N\NC(=O)c1cc(-c2cccnc2)nc2ccccc12)c1ccc(O)cc1O | 12µM* | -20% | -9% | 49 | 10µM* | -3%
COc1ccccc1CN1CCN(Cc2ccc3ccccc3c2)CC1 | u | -34% | -14% | -3 | u | x
O=C(/C=C/c1cccc(Cl)c1)c1nc2ccccc2[nH]1 | 12µM* | -72% | u | -17 | 9.2µM* | -1%
CC1CCCN(CCCOc2ccc(Br)cc2Cl)C1 (configuration not stated) | u | 1% | 2% | -90* | u | x
COc1ccc(C2=NCCn3nc4cc([N+](=O)[O-])ccc4c32)cc1 | -20% | -3% | -10% | 7 | -8% | 7%
COc1cc2c(cc1N)-c1ccc(N)cc1C2 | -18% | -10% | 0% | -14 | -4% | x
S=C(N/N=C/c1ccc2ncccc2c1)Nc1ccccc1 | 23µM* | 1% | u | -11 | 21µM* | 10%
CC(=O)c1cccc(NC(=O)CCc2nc3cccnc3n2Cc2cccs2)c1 | u | -22% | -2% | x | -107% | 6%
COc1ccc(CCNC(=O)CCNC(=O)c2ccco2)cc1 | -10% | 12% | 5% | 13 | -8% | 1%
COc1ccccc1NS(=O)(=O)c1cccc(NC(=O)c2nn(C)c(=O)c3ccccc23)c1 | u | -30% | -5% | 0 | 23µM* | 2%
N#Cc1c(N)nc2c(c1-c1cccs1)CCCC2 | -9% | 0% | 27% | 15 | -12% | 3%
COc1ccc(NC(=O)c2c(C)oc3ccc(O)c(CN4CCN(Cc5ccccc5)CC4)c23)cc1 | 21µM* | -33% | u | x | 12µM* | -2%
COc1ccccc1N1CCN(C(=O)Cc2c(C(=O)O)c(C)cn2C)CC1 | -1% | 6% | -4% | x | -8% | 3%
O=C(Nc1cccc(S(=O)(=O)N2CCOCC2)c1)c1cnn2c(C(F)F)cc(-c3ccccc3)nc12 | u | -21% | 11% | 42 | u | 6%
O=C(NCc1ccc(F)cc1)c1cc(C2CCCCN2C(=O)CCCc2ccccc2)on1 (configuration not stated) | u | -25% | -1% | u | 23µM* | x
CCN(CC)CCN(C(=O)c1ccc2c(c1)OCCO2)c1nc2ccc(C)cc2s1 | u | -20% | -12% | -51* | -24% | 7%
CCN(CC)c1ccc(S(=O)(=O)N2CCOCC2)cc1NC(=O)COC(=O)c1ccco1 | 3% | 1% | 0% | -6 | -24% | -1%
SMILES | TDP1 cell CPT | HepG2 viability | TGFb SMAD3 inh | IL1B secr inh | DT40 TDP1 no CPT | TDP1 block
C=CCN(CC=C)C(=O)C1c2ccccc2Oc2ccccc21 | 26µM* | -48% | -2% | 0 | u | x
Cc1ccsc1CN(C(=O)c1ccc(OCC(C)C)cc1)C1CCS(=O)(=O)C1 (configuration not stated) | u | -19% | x | x | 15µM* | 5%
CCCCNC(=S)NNC(=O)CCn1cc(C)cn1 | -12% | 9% | 4% | -1 | -22% | 0%
CCOC(=O)c1sc2nc(NC(=O)COc3ccccc3)sc2c1C | u | -1% | 1% | -2 | 18µM* | -1%
COc1cccc(OC)c1OCCCCN1CCC(Cc2ccccc2)CC1 | u | -12% | -8% | -77* | 18µM* | -13%
COc1cc(NC(=O)CSc2nc3ncccc3o2)cc(OC)c1 | u | -47% | -1% | x | u | 3%
CCOC(=O)c1cc(-c2ccccc2)nc2nc(N(CC)CC)sc12 | -3% | -6% | 5% | -54* | u | -5%[0.0935 µM]
O=C(NCC(c1ccc(F)cc1)N1CCOCC1)c1ccco1 (configuration not stated) | -2% | 9% | -2% | 8 | 15% | 0%
